# Test results published in PubChem BioAssay (NCI).
# Several values for one entry are separate records, joined by “and”; a condition that tells them apart may be missing. Equal entries are not always repeated. The panel holds about 79,000 compounds, 15% with a hit somewhere; the sample as a whole holds those more often. Where a structure was tested more than once in an assay, its records may differ in their call. Activity calls are given as the source filed them. Cut-off read from the data, not from the text of the source: active = growth inhibition above about 70%; inactive = the rest.
# Assay: NCI Yeast Anticancer Drug Screen. Data for the bub3 strain (AID 167)
# Settings: S. cerevisiae bub3 mutant strain, at 50.0 µM, stronger effect = higher value
# Procedure, shortened: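 Growth of a checkpoint-deficient yeast mutant is measured after compound exposure. Values represent inhibition relative to vehicle.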
row,SMILES,growth inhibition
1,CC(=O)OCC(OC(C)=O)C(OC(C)=O)C(OC(C)=O)C(C=NN(C(C)=O)S(=O)(=O)c1ccc(/C=C2\NC(=O)N(C)C2=O)cc1)OC(C)=O (stereo unspecified),12.7% (inactive) and 12.6% (inactive)
2,O=C(O)C1C2OC(C(Br)C2Br)C1C(=O)O (stereo unspecified),94.5% (active) and -11.8% (inactive)
3,COc1cc2c(c(OC)c1OC)-c1ccc(OC)c(=O)cc1C([N+](C)(C)C)CC2 (stereo unspecified),-3% (inactive) and -0.4% (inactive)
4,Cc1ccc2ccccc2[n+]1C,-1.5% (inactive) and -26.8% (inactive)
5,COc1ccc(C(O)C(NCCO)c2ccc(OC)cc2)cc1 (stereo unspecified),-2.25% (inactive) and 0.05% (inactive)
6,C/C=C(\C)c1cc(=O)c2c(C)cc3c(c2o1)C(=O)c1c(O)c(C2CC(C)(N(C)C)C(O)C(C)O2)cc(C2CC(N(C)C)C(O)C(C)O2)c1C3=O (stereo unspecified),8.2% (inactive) and 9.4% (inactive)
7,CCOC(=O)c1ccc(N=[N+]([O-])c2ccc(C(=O)OCC)cc2)cc1,-40.5% (inactive) and -19.9% (inactive)
8,C[N+](C)(C)CCOC(=O)c1ccccc1CBr,35.5% (inactive) and 99.2% (active)
9,CC(=O)OCC1OC(n2cnc3c(N)ncnc32)C(OC(C)=O)C1OC(C)=O (stereo unspecified),5.3% (inactive) and -0.8% (inactive)
10,CC(=O)/C=C/C1=C(C)CCCC1(C)C,-20.9% (inactive) and 0.5% (inactive)
11,COc1ccc2c(=O)c(C)c(-c3ccccc3)oc2c1CN(C)C,-22.6% (inactive) and -24.3% (inactive)
